Source: the supplement of paper PMC11172423
A number with no mark means an inactive call.

Tested on: Madurella mycetomatis MM55
Experiment: growth relative to untreated control; higher = less inhibition, active = 20 or less
Conditions: 25 µM
Procedure: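 Hyphal fragments of M. mycetomatis MM55 or F. senegalensis CBS197.79 in RPMI 1640/MOPS were exposed to each MMV COVID Box or Global Health Priority Box compound at 100 or 25 µM for 7 days at 37 °C. Viability was read with MTS (490 nm, M. mycetomatis) or resazurin (600 nm, F. senegalensis), background-corrected with a medium-only control and expressed as % growth relative to the untreated growth control. Inhibition of more than 80% was taken as growth inhibition.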

SMILES	growth
CC1(C)C(C=C(Cl)Cl)C1C(=O)OCc1cccc(Oc2ccccc2)c1 (stereo not given)	78.1%
CN1CCN(C(=O)O[C@H]2c3nccnc3C(=O)N2c2ccc(Cl)cn2)CC1	72.7%
Cc1sc2c(c1C)C(c1ccc(Cl)cc1)=N[C@@H](CC(=O)OC(C)(C)C)c1nnc(C)n1-2	97.1%
CC1(C)C(C=C(Cl)Cl)C1C(=O)OC(C#N)c1ccc(F)c(Oc2ccccc2)c1 (stereo not given)	115%
C/C=C(\C)C(=O)O[C@H]1C[C@@H](OC(C)=O)[C@@]2(C(=O)OC)CO[C@H]3[C@@H](O)[C@@](C)([C@]45O[C@@]4(C)[C@H]4C[C@@H]5O[C@@H]5OC=C[C@@]54O)[C@H]4[C@]1(CO[C@]4(O)C(=O)OC)[C@@H]32	130%
CN/C(=N/CC1CCOC1)N[N+](=O)[O-] (stereo not given)	90.9%
O=[N+]([O-])/C=C1\NCCCS1	94%
CN1COCN(Cc2cnc(Cl)s2)/C1=N/[N+](=O)[O-]	87.9%
CC[C@@H](C(=O)[C@@H](C)[C@@H](O)[C@H](C)[C@@H]1O[C@@H]([C@@H](CC)C(=O)O)CC[C@@H]1C)[C@H]1O[C@]2(C=C[C@@H](O)[C@]3(CC[C@@](C)([C@H]4CC[C@](O)(CC)[C@H](C)O4)O3)O2)[C@H](C)C[C@@H]1C	124%
Cc1c(COC(=O)[C@@H]2[C@H](C=C(Cl)C(F)(F)F)C2(C)C)cccc1-c1ccccc1	123%
N#Cc1nn(-c2c(Cl)cc(C(F)(F)F)cc2Cl)c(NCc2ccccn2)c1SC(F)F	47.2%
COc1ccc(CCN2CCC(Nc3nc4ccccc4n3Cc3ccc(F)cc3)CC2)cc1	3.51% (active)
CCOCn1c(-c2ccc(Cl)cc2)c(C#N)c(Br)c1C(F)(F)F	30.1%
Clc1ccc(C(OCCN2CCCCC2)c2ccccc2)cc1 (stereo not given)	120%
CC[C@H](C)[C@H]1O[C@]2(C=C[C@@H]1C)C[C@@H]1C[C@@H](C/C=C(\C)[C@@H](O[C@H]3C[C@H](OC)[C@@H](O[C@H]4C[C@H](OC)[C@@H](O)[C@H](C)O4)[C@H](C)O3)[C@@H](C)/C=C/C=C3\CO[C@@H]4[C@H](O)C(C)=C[C@@H](C(=O)O1)[C@]34O)O2.CO[C@H]1C[C@H](O[C@H]2[C@H](C)O[C@@H](O[C@@H]3/C(C)=C/C[C@@H]4C[C@@H](C[C@]5(C=C[C@H](C)[C@@H](C(C)C)O5)O4)OC(=O)[C@@H]4C=C(C)[C@@H](O)[C@H]5OC/C(=C\C=C\[C@@H]3C)[C@]54O)C[C@@H]2OC)O[C@@H](C)[C@@H]1O	75.2%
CNC(=O)Oc1cccc2ccccc12	95.8%
O=C1C=C(N(Cc2ccc(Cl)nc2)CC(F)F)CO1	92.5%
CN(C)CCn1c(Nc2cc(Cl)cc(C(F)(F)F)c2)nc2cnc(NC3CCCC3)cc21	39.6%
CC(c1ccc(C(F)(F)F)nc1)S(C)(=O)=NC#N (stereo not given)	71.6%
Cc1cc(C2=NOC(c3cc(Cl)cc(Cl)c3)(C(F)(F)F)C2)ccc1C(=O)NCC(=O)NCC(F)(F)F (stereo not given)	43.8%

Same assay, conditions: 100 µM

SMILES	growth
CC1(C)C(C=C(Cl)Cl)C1C(=O)OCc1cccc(Oc2ccccc2)c1 (stereo not given)	151%
CN1CCN(C(=O)O[C@H]2c3nccnc3C(=O)N2c2ccc(Cl)cn2)CC1	88.8%
Cc1sc2c(c1C)C(c1ccc(Cl)cc1)=N[C@@H](CC(=O)OC(C)(C)C)c1nnc(C)n1-2	4.14% (active)
CC1(C)C(C=C(Cl)Cl)C1C(=O)OC(C#N)c1ccc(F)c(Oc2ccccc2)c1 (stereo not given)	146%
C/C=C(\C)C(=O)O[C@H]1C[C@@H](OC(C)=O)[C@@]2(C(=O)OC)CO[C@H]3[C@@H](O)[C@@](C)([C@]45O[C@@]4(C)[C@H]4C[C@@H]5O[C@@H]5OC=C[C@@]54O)[C@H]4[C@]1(CO[C@]4(O)C(=O)OC)[C@@H]32	106%
CN/C(=N/CC1CCOC1)N[N+](=O)[O-] (stereo not given)	125%
O=[N+]([O-])/C=C1\NCCCS1	122%
CN1COCN(Cc2cnc(Cl)s2)/C1=N/[N+](=O)[O-]	126%
CC[C@@H](C(=O)[C@@H](C)[C@@H](O)[C@H](C)[C@@H]1O[C@@H]([C@@H](CC)C(=O)O)CC[C@@H]1C)[C@H]1O[C@]2(C=C[C@@H](O)[C@]3(CC[C@@](C)([C@H]4CC[C@](O)(CC)[C@H](C)O4)O3)O2)[C@H](C)C[C@@H]1C	70.3%
Cc1c(COC(=O)[C@@H]2[C@H](C=C(Cl)C(F)(F)F)C2(C)C)cccc1-c1ccccc1	156%
N#Cc1nn(-c2c(Cl)cc(C(F)(F)F)cc2Cl)c(NCc2ccccn2)c1SC(F)F	131%
COc1ccc(CCN2CCC(Nc3nc4ccccc4n3Cc3ccc(F)cc3)CC2)cc1	4.43% (active)
CCOCn1c(-c2ccc(Cl)cc2)c(C#N)c(Br)c1C(F)(F)F	6.93% (active)
Clc1ccc(C(OCCN2CCCCC2)c2ccccc2)cc1 (stereo not given)	4.6% (active)
CC[C@H](C)[C@H]1O[C@]2(C=C[C@@H]1C)C[C@@H]1C[C@@H](C/C=C(\C)[C@@H](O[C@H]3C[C@H](OC)[C@@H](O[C@H]4C[C@H](OC)[C@@H](O)[C@H](C)O4)[C@H](C)O3)[C@@H](C)/C=C/C=C3\CO[C@@H]4[C@H](O)C(C)=C[C@@H](C(=O)O1)[C@]34O)O2.CO[C@H]1C[C@H](O[C@H]2[C@H](C)O[C@@H](O[C@@H]3/C(C)=C/C[C@@H]4C[C@@H](C[C@]5(C=C[C@H](C)[C@@H](C(C)C)O5)O4)OC(=O)[C@@H]4C=C(C)[C@@H](O)[C@H]5OC/C(=C\C=C\[C@@H]3C)[C@]54O)C[C@@H]2OC)O[C@@H](C)[C@@H]1O	55.6%
CNC(=O)Oc1cccc2ccccc12	85.3%
O=C1C=C(N(Cc2ccc(Cl)nc2)CC(F)F)CO1	114%
CN(C)CCn1c(Nc2cc(Cl)cc(C(F)(F)F)c2)nc2cnc(NC3CCCC3)cc21	124%
CC(c1ccc(C(F)(F)F)nc1)S(C)(=O)=NC#N (stereo not given)	173%
Cc1cc(C2=NOC(c3cc(Cl)cc(Cl)c3)(C(F)(F)F)C2)ccc1C(=O)NCC(=O)NCC(F)(F)F (stereo not given)	9.07% (active)
